According to PubChem BioAssay (EPA / NIEHS):
The source made the active and inactive calls. Rule for the calls: active = hit-call score of the fitted dose curve at least 0.9, where 1 is the maximum; inactive = score below 0.9.

Tests used:
[1] = ATG_E_Box_CIS: Attagene CIS-FACTORIAL HepG2 Assay for human Enhancer Box (E-box) (AID 2282936); conditions: HepG2 E-box cis-reporter transcription, actives raise or lower the signal
Summary of the method: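 DMSO served as negative control and baseline for bidirectional fitting. Human hepatoma HepG2 cells, transiently transfected with cis-reporter constructs, were dosed 24 h; reporter mRNA read by RT-PCR and capillary electrophoresis.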

[2] = ATG_M_61_CIS: Attagene CIS-FACTORIAL HepG2 Assay for M61 Transcription Factor (Internal Marker) (AID 2282937); conditions: HepG2 Attagene CIS-FACTORIAL M61 internal marker reporter; actives raise or lower the signal
Summary of the method: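 HepG2 cells transiently transfected with cis-element-driven multiple reporter transcription units, dosed for 24 h. Reporter mRNA measured by RT-PCR, 6-FAM primer-extension labelling, HpaI digestion and capillary electrophoresis; bidirectional fit versus DMSO baseline.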

[3] = ATG_EGR_CIS: Attagene CIS-FACTORIAL HepG2 Assay for human Early Growth Response 1 (EGR1) (AID 2282938); conditions: HepG2 Attagene CIS-FACTORIAL EGR reporter mRNA; actives raise or lower the signal
Summary of the method: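 HepG2 cells transiently transfected with cis-promoter-driven multiplexed reporter transcription units; reporter mRNA measured 24 h after compound dosing by RT-PCR, 6-FAM primer extension, HpaI digestion and capillary electrophoresis. Bidirectional fit versus DMSO baseline.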

[4] = ATG_M_19_CIS: Attagene CIS-FACTORIAL HepG2 Assay for M19 Transcription Factor (Internal Marker) (AID 2282939); conditions: HepG2 Attagene CIS-FACTORIAL M19 internal marker reporter; actives raise or lower the signal
Summary of the method: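 Chemical-treated HepG2 (24 h) with MRTU constructs; reporter transcripts detected by fluorescent RT-PCR fragment analysis on capillary electrophoresis. Internal background marker, DMSO as baseline.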

[5] = ATG_ERE_CIS: Attagene CIS-FACTORIAL HepG2 Assay for Estrogen Response Element (ERE) (AID 2282940); conditions: HepG2 ERE cis-reporter, Attagene RNA transcript; actives raise or lower the signal
Summary of the method: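 Human liver cells (HepG2) bearing transiently transfected, promoter-regulated reporter units were exposed 24 h. Reporter mRNA induction was detected by capillary electrophoresis of labelled RT-PCR products and fitted bidirectionally to DMSO.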

[6] = ATG_Ets_CIS: Attagene CIS-FACTORIAL HepG2 Assay for human Erythroblast Transformation Specific (ETS) (AID 2282941); conditions: HepG2 ETS cis-reporter transcription, actives raise or lower the signal
Summary of the method: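 Steps: transfect HepG2 with multiple reporter units; treat compound 24 h; isolate RNA, DNase-treat, reverse-transcribe; PCR-amplify, label with 6-FAM, digest with HpaI; separate by capillary electrophoresis. Activity fitted both directions versus DMSO.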

[7] = biological target: Hepatocyte nuclear factor 3-beta (Homo sapiens) (UniProt Q9Y261); test: ATG_FoxA2_CIS: Attagene CIS-FACTORIAL HepG2 Assay for human Forkhead box A2 (FOXA2) (AID 2282942); conditions: HepG2 cis-reporter transcription factor activity, 24 h; actives raise or lower the signal
Summary of the method: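 HepG2 cells transiently transfected with multiple cis-regulated reporter transcription units, dosed for 24 h. Reporter mRNA measured by RT-PCR, 6-FAM labelling, HpaI digestion and capillary electrophoresis; bidirectional fitting against DMSO baseline.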

[8] = ATG_FoxO_CIS: Attagene CIS-FACTORIAL HepG2 Assay for human Forkhead box O (FoxO) (AID 2282943); conditions: HepG2 Attagene cis-reporter, FoxO element, mRNA; actives raise or lower the signal
Summary of the method: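 HepG2, transient MRTU transfection (cis element, endogenous TFs). Dose 24 h. TriZol RNA → oligo(dT) RT → PCR → 6-FAM primer extension → HpaI cut → CE. Gain/loss vs DMSO.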

[9] = ATG_GATA_CIS: Attagene CIS-FACTORIAL HepG2 Assay for human GATA Binding Protein (AID 2282944); conditions: HepG2 GATA cis-element reporter, Attagene multiplex mRNA; actives raise or lower the signal
Summary of the method: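 Transfected cis-reporter HepG2 cells were treated with chemicals for 24 hours. Total RNA was then converted to cDNA, amplified with reporter-specific primers and analysed by fluorescent capillary electrophoresis, using DMSO-treated wells as baseline.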

[10] = ATG_GLI_CIS: Attagene CIS-FACTORIAL HepG2 Assay for human Zinc Finger Protein GLI1 (AID 2282945); conditions: HepG2, Attagene cis-factorial reporter mRNA, GLI element; actives raise or lower the signal
Summary of the method: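 Bidirectional curve fits relative to DMSO, using reporter mRNA levels from RT-PCR plus capillary electrophoresis. Cells were HepG2 transiently carrying cis-regulated reporter constructs, harvested 24 h after dosing.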

[11] = biological target: Bile acid receptor (Homo sapiens) (UniProt Q96RI1); test: ATG_IR1_CIS: Attagene CIS-FACTORIAL HepG2 Assay for human Nuclear Receptor Subfamily 1 Group H Member 4 (NR1H4), IR1 submotif (AID 2282946); conditions: IR1 reporter transcription, actives raise or lower the signal
Summary of the method: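 Cells (human HepG2) carry transiently transfected cis-promoter reporter transcription units. Compounds are incubated 24 h, total RNA is reverse-transcribed and amplified, and labelled fragments are resolved by capillary electrophoresis. Curves use DMSO as baseline.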

[12] = ATG_GRE_CIS: Attagene CIS-FACTORIAL HepG2 Assay for human Glucocorticoid Response Elements (GRE) (AID 2282947); conditions: HepG2 GRE cis-reporter, Attagene multiplex mRNA; actives raise or lower the signal
Summary of the method: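 Assay uses human hepatoma HepG2 cells transfected with cis-promoter reporter units, exposed 24 h. mRNA from reporters detected by RT-PCR plus capillary electrophoresis; DMSO serves as negative control and baseline.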

[13] = ATG_ISRE_CIS: Attagene CIS-FACTORIAL HepG2 Assay for human Interferon Regulatory Factor 1 (IRF1) binding to an Interferon-Stimulated Response Element (ISRE) (AID 2282948); conditions: HepG2 ISRE cis-reporter (Attagene), mRNA transcription readout; actives raise or lower the signal
Summary of the method: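 Transfected HepG2 (multiple reporter transcription units, cis elements) dosed 24 h. RNA → oligo(dT) RT → PCR → 6-FAM primer extension → HpaI → CE. DMSO = negative control/baseline.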

[14] = ATG_M_32_CIS: Attagene CIS-FACTORIAL HepG2 Assay for M32 Transcription Factor (Internal Marker) (AID 2282949); conditions: HepG2 Attagene cis-factorial M32 reporter, mRNA; actives raise or lower the signal;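 note: background control marker of the multiplexed CIS panel rather than a real target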
Summary of the method: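 Internal background marker read-out: RT-PCR/capillary electrophoresis fluorescence of reporter transcripts from transiently transfected HepG2 cells after 24 h chemical exposure. Activity fitted bidirectionally relative to DMSO negative control.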

[15] = ATG_M_06_CIS: Attagene CIS-FACTORIAL HepG2 Assay for M06 Transcription Factor (Internal Marker) (AID 2282950); conditions: HepG2 Attagene CIS-FACTORIAL M06 internal marker reporter; actives raise or lower the signal
Summary of the method: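 Cells (HepG2, transiently carrying cis-driven reporter units) receive chemical for 24 h before RNA isolation. Reporter cDNA is PCR-amplified, FAM-labelled by primer extension, HpaI-digested and sized on a capillary analyser.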

[16] = biological target: Hypoxia-inducible factor 1-alpha (Homo sapiens) (UniProt Q16665); test: ATG_HIF1a_CIS: Attagene CIS-FACTORIAL HepG2 Assay for human Hypoxia Inducible Factor 1 (HIF1A) (AID 2282951); conditions: HepG2 Attagene cis-factorial HIF1a reporter transcription; actives raise or lower the signal
Summary of the method: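 HepG2 cells transiently transfected with multiplexed cis-promoter reporter units; reporter mRNA read 24 h after dosing by RT-PCR, 6-FAM primer-extension labelling, HpaI digestion and capillary electrophoresis. Bidirectional fit versus DMSO baseline.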

[17] = biological target: Hepatocyte nuclear factor 6 (Homo sapiens) (UniProt Q9UBC0); test: ATG_HNF6_CIS: Attagene CIS-FACTORIAL HepG2 Assay for human Hepatocyte Nuclear Factor 6 (HNF6) (AID 2282952); conditions: HepG2 Attagene cis-factorial HNF6 reporter transcription; actives raise or lower the signal
Summary of the method: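 Cells are HepG2 carrying transiently transfected cis-promoter reporter units. Treatment lasts 24 h, after which reporter transcripts are reverse-transcribed, amplified, FAM-labelled and sized by capillary electrophoresis. DMSO serves as baseline.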

[18] = biological target: Heat shock factor protein 1 (Homo sapiens) (UniProt Q00613); test: ATG_HSE_CIS: Attagene CIS-FACTORIAL HepG2 Assay for human Heat Shock Transcription Factor 1 (HSE) (AID 2282953); conditions: HepG2 HSE cis-reporter, Attagene RNA transcription; actives raise or lower the signal
Summary of the method: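 Liver-derived HepG2 cells carry transiently introduced multiple reporter units governed by cis promoters. Reporter RNA measured 24 h post-dose through reverse transcription, PCR amplification, fluorescent labelling and capillary electrophoresis, normalised to DMSO.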

[19] = ATG_MRE_CIS: Attagene CIS-FACTORIAL HepG2 Assay for human Metal Responsive Element (MRE) (AID 2282954); conditions: HepG2 MRE cis-reporter transcription, Attagene multiplex; actives raise or lower the signal
Summary of the method: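 After a 24 h chemical exposure, transiently transfected HepG2 cells yield RNA whose reporter sequences are amplified, FAM-labelled and sized by capillary electrophoresis. Curves are fitted bidirectionally relative to DMSO.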

[20] = ATG_PBREM_CIS: Attagene CIS-FACTORIAL HepG2 Assay for human Phenobarbital-responsive Enhancer Module (PBREM) (AID 2282955); conditions: HepG2 PBREM cis-reporter, Attagene multiplexed transcription; actives raise or lower the signal
Summary of the method: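 HepG2 cells transiently transfected with multiple cis-regulated reporter transcription units; endogenous factor activity at the PBREM element measured as reporter mRNA 24 h after dosing, via RT-PCR and capillary electrophoresis of fluorescent fragments; bidirectional fitting versus DMSO.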

Measured: outcome

Hypoxia-inducible factor 1-alpha (Homo sapiens), sequence (Q16665 whole entry, looked up): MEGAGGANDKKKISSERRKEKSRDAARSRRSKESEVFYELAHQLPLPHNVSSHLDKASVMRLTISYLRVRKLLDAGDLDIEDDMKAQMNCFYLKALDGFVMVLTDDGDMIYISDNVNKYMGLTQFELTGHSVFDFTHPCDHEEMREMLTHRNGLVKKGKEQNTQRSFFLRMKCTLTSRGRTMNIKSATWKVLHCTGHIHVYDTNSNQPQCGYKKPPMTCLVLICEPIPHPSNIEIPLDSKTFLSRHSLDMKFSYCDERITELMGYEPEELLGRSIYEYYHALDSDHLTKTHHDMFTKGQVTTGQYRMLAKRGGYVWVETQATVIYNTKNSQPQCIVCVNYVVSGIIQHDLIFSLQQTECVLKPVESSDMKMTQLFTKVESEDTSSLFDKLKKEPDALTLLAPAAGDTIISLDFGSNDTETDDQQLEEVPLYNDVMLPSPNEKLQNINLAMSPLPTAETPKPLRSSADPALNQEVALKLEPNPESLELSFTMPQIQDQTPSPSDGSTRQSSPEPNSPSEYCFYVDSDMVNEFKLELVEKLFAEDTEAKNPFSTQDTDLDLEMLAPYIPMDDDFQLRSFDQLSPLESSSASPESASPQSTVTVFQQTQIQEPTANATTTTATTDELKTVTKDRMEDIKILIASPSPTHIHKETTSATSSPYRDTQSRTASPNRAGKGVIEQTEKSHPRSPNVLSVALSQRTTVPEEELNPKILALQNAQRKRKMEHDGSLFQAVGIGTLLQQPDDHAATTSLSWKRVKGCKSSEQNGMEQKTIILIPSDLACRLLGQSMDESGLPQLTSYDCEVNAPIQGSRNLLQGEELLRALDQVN
Heat shock factor protein 1 (Homo sapiens), sequence (Q00613 whole entry, looked up): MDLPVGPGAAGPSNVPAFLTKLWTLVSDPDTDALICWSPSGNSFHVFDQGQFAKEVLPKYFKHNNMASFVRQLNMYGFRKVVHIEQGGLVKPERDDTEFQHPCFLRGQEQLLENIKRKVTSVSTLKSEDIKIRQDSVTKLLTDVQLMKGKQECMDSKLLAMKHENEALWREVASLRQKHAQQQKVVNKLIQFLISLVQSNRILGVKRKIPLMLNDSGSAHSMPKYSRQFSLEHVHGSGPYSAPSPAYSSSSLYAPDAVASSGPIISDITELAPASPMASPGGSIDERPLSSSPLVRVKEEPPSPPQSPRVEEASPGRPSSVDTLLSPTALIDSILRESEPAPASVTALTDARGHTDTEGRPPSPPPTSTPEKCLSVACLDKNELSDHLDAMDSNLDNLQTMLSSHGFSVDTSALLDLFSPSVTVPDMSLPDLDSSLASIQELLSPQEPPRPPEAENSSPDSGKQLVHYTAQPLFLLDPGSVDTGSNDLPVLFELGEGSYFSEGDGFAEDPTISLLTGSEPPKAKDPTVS
Bile acid receptor (Homo sapiens), sequence (Q96RI1 whole entry, looked up, the tested form may be a part): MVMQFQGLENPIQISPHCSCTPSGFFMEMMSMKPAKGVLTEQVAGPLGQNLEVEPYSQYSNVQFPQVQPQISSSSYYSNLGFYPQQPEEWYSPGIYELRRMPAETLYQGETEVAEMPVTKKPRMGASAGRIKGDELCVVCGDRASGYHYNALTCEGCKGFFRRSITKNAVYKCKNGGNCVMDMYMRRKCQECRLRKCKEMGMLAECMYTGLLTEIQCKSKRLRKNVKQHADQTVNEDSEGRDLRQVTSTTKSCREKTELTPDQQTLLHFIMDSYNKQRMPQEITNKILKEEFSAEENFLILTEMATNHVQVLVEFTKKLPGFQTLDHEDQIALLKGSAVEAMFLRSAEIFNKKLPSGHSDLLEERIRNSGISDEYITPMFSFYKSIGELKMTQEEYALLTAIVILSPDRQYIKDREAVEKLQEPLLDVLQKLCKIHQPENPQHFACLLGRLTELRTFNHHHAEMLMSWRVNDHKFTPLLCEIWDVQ
Hepatocyte nuclear factor 3-beta (Homo sapiens), sequence (Q9Y261 whole entry, looked up): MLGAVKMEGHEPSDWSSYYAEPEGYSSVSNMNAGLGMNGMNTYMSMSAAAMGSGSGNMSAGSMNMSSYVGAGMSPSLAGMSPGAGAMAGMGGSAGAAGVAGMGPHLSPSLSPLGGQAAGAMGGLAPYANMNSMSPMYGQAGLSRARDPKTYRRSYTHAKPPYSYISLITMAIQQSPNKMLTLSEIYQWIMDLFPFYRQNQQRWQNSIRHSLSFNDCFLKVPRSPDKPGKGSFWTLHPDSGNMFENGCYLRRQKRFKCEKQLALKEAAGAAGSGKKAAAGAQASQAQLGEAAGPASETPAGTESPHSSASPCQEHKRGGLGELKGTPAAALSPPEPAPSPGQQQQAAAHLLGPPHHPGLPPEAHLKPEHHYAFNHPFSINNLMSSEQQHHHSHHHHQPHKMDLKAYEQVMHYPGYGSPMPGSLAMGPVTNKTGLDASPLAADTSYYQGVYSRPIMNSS
Hepatocyte nuclear factor 6 (Homo sapiens), sequence (Q9UBC0 whole entry, looked up): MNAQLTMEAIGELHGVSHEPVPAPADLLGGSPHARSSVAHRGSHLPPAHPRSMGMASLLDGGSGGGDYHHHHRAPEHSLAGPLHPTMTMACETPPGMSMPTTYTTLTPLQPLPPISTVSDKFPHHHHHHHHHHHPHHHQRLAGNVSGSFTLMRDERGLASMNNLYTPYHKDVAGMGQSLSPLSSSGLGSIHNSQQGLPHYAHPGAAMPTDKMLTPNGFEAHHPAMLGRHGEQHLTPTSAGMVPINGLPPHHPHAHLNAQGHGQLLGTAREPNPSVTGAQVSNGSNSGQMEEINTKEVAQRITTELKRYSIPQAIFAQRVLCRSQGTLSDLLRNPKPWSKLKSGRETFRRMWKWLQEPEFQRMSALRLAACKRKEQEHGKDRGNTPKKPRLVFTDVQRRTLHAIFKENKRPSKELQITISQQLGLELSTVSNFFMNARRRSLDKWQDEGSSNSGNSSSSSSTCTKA

COC(=O)c1sccc1S(N)(=O)=O
inactive: all assays above

O=C(O)c1cc2ccccc2nc1C(=O)O
inactive: all assays above

CC=CCO
not listed: [20]
inactive: all other assays above
